Hits are enriched below; roughly 7.3% of the tested compounds scored in any of these assays.
Tau FP inhib: qHTS for Inhibitors of Tau Fibril Formation, Fluorescence Polarization | Microtubule-associated protein tau (Homo sapiens), P10636 | K18 P301L tau heparin fibrillization, Alexa594 FP, 6 h | Potency, µM (series often up to 57.7 µM), inactives show at the highest dose activity, negative = inhibition, hits mostly inhibitors | actives 0.39% (n = 280,000); further: nearly all actives have a fitted effect of over 55% in size
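Compound effects on tau fibrillization are measured by Alexa 594 fluorescence polarization (ex 555, em 632 nm). K18 P301L tau is used at 15 uM with 0.24 uM labeled tracer, and 20 uM heparin induces aggregation over 6 hr at 37 C.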
Tau fluor cs: Counterscreen qHTS for Inhibitors of Tau Fibril Formation, Fluorescence Polarization; tau K18 P301L Alexa594 fluorescence, heparin fibrillization; Potency, µM (titrated, usually from 57.7 µM), for the others: top-dose activity change, negative = decrease; actives 0.93% (n = 280,000); AID 1463, 2008; further: nearly all actives have a fitted effect of over 55% in size
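Human tau K18 P301L (15 uM unlabeled, 0.24 uM Alexa 594-labeled) in 100 mM sodium acetate pH 7 with 20 uM heparin, 6 hr at 37 C. ThT 30 uM added, 1 hr ambient; Alexa 594 FP and total fluorescence read at 555/632 nm.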
Tau fibril ThT: qHTS for Inhibitors of Tau Fibril Formation, Thioflavin T Binding; recombinant tau K18 P301L (four-repeat tau fragment), heparin-induced fibrillization, ThT fluorescence; Microtubule-associated protein tau (Homo sapiens), P10636; AID 1460, 2008; actives 2.1% (n = 270,000); Potency, µM (top dose mostly 57.4 µM), for inactives: at the top dose activity, negative = inhibition, most hits filed as inhibitors; further: nearly all actives have a fitted effect of over 55% in size
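Tau K18 P301L fragment (15 uM unlabeled plus 0.24 uM Alexa 594-labeled) in 100 mM sodium acetate pH 7 with compound, fibrillization induced by 20 uM heparin for 6 hr at 37 C. Thioflavin T (30 uM) added, fluorescence read after 1 hr (ex 450, em 510 nm).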
Gal4-VP16 FLuc: VP16 counterscreen qHTS for inhibitors of ROR gamma transcriptional activity | Drosophila S2 Gal4-VP16 UAS-luciferase, luminescence, 20 h | Potency, µM (series often up to 53.6 µM), without a hit: top-dose activity, negative = inhibition, most hits filed as inhibitors | actives 3.5% (n = 310,000);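 further: Gal4-VP16 expression switched on by copper sulfate through the metallothionein promoter; nearly all actives have a fitted effect of over 50% in size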
RORg inh: qHTS for inhibitors of ROR gamma transcriptional activity; Nuclear receptor ROR-gamma (Mus musculus), P51450; Drosophila S2 Gal4-RORgamma UAS-luciferase reporter, 20 h; Potency, µM (titrated, usually from 53.6 µM), inactives show at the top dose activity change, negative = inhibition, usual class: inhibitors; actives 5.4% (n = 310,000); AID 2551, 2010; further: nearly all actives have a fitted effect of over 60% in size
Target sequence (P51450 whole entry, looked up, the tested form may be a part): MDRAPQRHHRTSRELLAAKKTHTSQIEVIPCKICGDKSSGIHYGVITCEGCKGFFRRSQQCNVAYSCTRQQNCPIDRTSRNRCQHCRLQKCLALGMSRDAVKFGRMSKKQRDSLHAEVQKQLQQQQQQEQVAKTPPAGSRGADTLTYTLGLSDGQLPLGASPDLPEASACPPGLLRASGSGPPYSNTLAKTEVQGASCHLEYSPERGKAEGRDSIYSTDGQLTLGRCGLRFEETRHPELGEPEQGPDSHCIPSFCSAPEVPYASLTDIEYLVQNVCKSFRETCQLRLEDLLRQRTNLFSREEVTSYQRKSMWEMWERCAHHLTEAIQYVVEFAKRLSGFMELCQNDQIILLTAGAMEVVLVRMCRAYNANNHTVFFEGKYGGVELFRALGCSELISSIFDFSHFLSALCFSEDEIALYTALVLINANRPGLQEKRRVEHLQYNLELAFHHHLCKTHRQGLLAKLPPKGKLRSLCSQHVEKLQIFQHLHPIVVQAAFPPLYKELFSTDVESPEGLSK
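Schneider cells (Drosophila), stable Gal4 DBD–ROR gamma + UAS-luc; 1 hr cmpd preincubation; Cu2+ induction 700 uM final; 20 hr ambient; luminescence.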
* hit, by the source's call; ? = inconclusive; nt = no result shown; ! = not confirmed by another sample; [ ] = remark or other dose. The call rests on the fitted dose curve; in most records, active means well fitted curve in the direction sought with a large enough effect; inconclusive means small, poorly fitted or top-dose-only effect, or another doubt; inactive means no such curve, though single readings can be large; an effect the other way counts as inactive or inconclusive. On the % scale 0 is the no-effect control and ±100 the full control effect; potency means the concentration at half of the fitted maximal effect.

SMILES | Tau FP inhib | Tau fluor cs | Tau fibril ThT | Gal4-VP16 FLuc | RORg inh
COc1cccc(CNC(=O)c2sc3nc(C)cc(C)c3c2-n2cccc2)c1OC | ? | -3% | 7% | nt | nt
CN(C)/C=N/c1nc2ccc3c(c2s1)CCCC3 | 6% | -7% | ? | -5% | 10µM*
O=C(CCN1C(=O)/C(=C/c2cccc(Br)c2)SC1=S)Nc1cccnc1 | -17% | -22% | ? | -5% | -11%
[O-][n+]1cccc(CO)c1 | nt | nt | nt | -3% | 12%
CC(C)OCCCNC(=O)C(Cc1ccccc1)NS(=O)(=O)c1ccc2c(c1)CCC(=O)N2 (centres undefined) | nt | nt | nt | -5% | -32%
Cc1ccc2nc(NC(=O)c3ccccc3F)sc2c1 | nt | nt | nt | 7.1µM* | 1.3µM*
COc1ccc(-c2nc(C)c(CCNC(=O)C(=O)Nc3ccccc3OC)s2)cc1 | -16% | -14% | ? | nt | nt
CC12CC3CC(C)(C1)CC(C(=O)N1CCN(C(=O)c4ccco4)CC1)(C3)C2 | nt | nt | nt | -16% | ?
N#CC(C(=S)Nc1ccccc1)c1nc2ccccc2[nH]1 (centres undefined) | 2% | ? | ? | 2.5µM* | 1.1µM*
COc1cccc(-c2ccc(C#N)c(=O)[nH]2)c1 | 5% | 2% | 1% | -1% | 12%
O=C(c1ccc(Cl)c(S(=O)(=O)N2CCOCC2)c1)N1CCN(c2ccccc2)CC1 | nt | nt | nt | -10% | 16%
CC1(OC(=O)C2CCCC2)C(=O)C=C2C=C(c3ccsc3)N(C3CCCCC3)C=C2C1=O (centres undefined) | ? | -8%[11.6 µM] | 14µM*! | -10% | 0%
COc1ccc(NC(=O)NC2CCCCC2C)cc1 (centres undefined) | 1% | 3% | 0% | 26% | 18%
CC(NC(=O)/C=C/c1ccco1)c1nc2ccccc2n1Cc1cccc(Cl)c1 (centres undefined) | -9% | -5% | -11% | 11µM* | ?
CCOc1ccccc1Nc1nc2ccccc2n1C(C)C | -4% | -9% | -7% | -6% | 10µM*
COc1ccc(S(=O)(=O)Nc2c(C)n(C)n(-c3ccccc3)c2=O)cc1C(=O)O | nt | nt | nt | -5% | -2%
COCCNc1cc(N2CCN(C3CCCCC3)CC2)c2noc3c2c1C(=O)c1ccccc1-3 | 0% | -27% | 11µM* | nt | nt
Cc1cc(Nc2cccc(C(F)(F)F)c2)nc2ccc(NC(=O)c3cccc(Cl)c3)cc12 | ? | 7.1µM*[quencher] | ? | nt | nt
COc1ccc(CS(=O)(=O)CC(C)(O)c2ccccc2Cl)cc1 (centres undefined) | nt | nt | nt | -1% | 15%
O=C1CC(SCc2nc3ccccc3[nH]2)C(=O)N1c1ccc(Cl)cc1 (centres undefined) | 1% | -11% | ? | 6.3µM* | 3.5µM*
COc1ccc(/C=N/Nc2ccc(C(=O)O)cc2)cc1OC | -3% | -7% | ? | 0.45µM* | 1.6µM*
O=C(NC(=S)NCC1CCCO1)c1ccc(Cl)cc1Cl (centres undefined) | -4% | -3% | -3% | ? | 11µM*
CCc1cc2c(nc1CC)CCN(CC/C(C)=N/OCC[C@@H]1C=C[C@H](OC(C)=O)[C@H](COC(C)=O)O1)C2 | -8%[11.6 µM] | -11%[11.6 µM] | -10%[11.5 µM] | -6%[10 µM] | -3%[10 µM]
Oc1ccc(-c2cn3c(n2)SCC3)cc1O | ? | 14µM*[quencher] | 10µM* | ? | -35%
O=c1c2ccccc2[nH]c(=S)n1CCCN1CCN(c2ccccc2)CC1 | nt | nt | nt | 10µM* | 7.9µM*
SMILES | Tau FP inhib | Tau fluor cs | Tau fibril ThT | Gal4-VP16 FLuc | RORg inh
CCOc1ccccc1NC(=S)NC(=O)C1CC1 | nt | nt | nt | 0.71µM* | ?
Fc1cccc(NC(=S)NCc2ccccn2)c1 | ? | 5% | 6% | ? | -36%[10 µM]
O=C(c1ccc(Cn2c(=S)[nH]c3ccccc3c2=O)cc1)N1CCN(c2ccccn2)CC1 | -9% | -23% | 4% | ? | 11µM*
COc1ccc(Cn2c(O)c(C=Nc3ccc(OC)cc3)c3ccccc3c2=O)cc1 | 12% | ? | 1% | -11% | 3%
Nc1cccc(B(O)O)c1 | 2% | -9% | -13% | -6% | -31%
c1ccc(CN=C2NN=C(c3cc4ccccc4o3)CS2)cc1 | -3% | -18% | ? | 20µM* | ?
